# Measurements: PubChem BioAssay AID588342 (National Center for Advancing Translational Sciences (NCATS), 2011)
# In all, about 360,000 compounds went through this assay and about 25,000 (6.9%) were called active. Inconclusive results (about 9%) are left out. Calls come from the whole dose curve; as a rule, active = well fitted inhibition curve with a large enough effect; inconclusive = small, poorly fitted or top-dose-only effect; inactive = flat fitted curve, though single readings scatter. Shown is part of a subset that was picked to be rich in actives.
# Molecular target: Luciferin 4-monooxygenase (Photinus pyralis) (UniProt P08659)
# Sequence (P08659 whole entry, looked up): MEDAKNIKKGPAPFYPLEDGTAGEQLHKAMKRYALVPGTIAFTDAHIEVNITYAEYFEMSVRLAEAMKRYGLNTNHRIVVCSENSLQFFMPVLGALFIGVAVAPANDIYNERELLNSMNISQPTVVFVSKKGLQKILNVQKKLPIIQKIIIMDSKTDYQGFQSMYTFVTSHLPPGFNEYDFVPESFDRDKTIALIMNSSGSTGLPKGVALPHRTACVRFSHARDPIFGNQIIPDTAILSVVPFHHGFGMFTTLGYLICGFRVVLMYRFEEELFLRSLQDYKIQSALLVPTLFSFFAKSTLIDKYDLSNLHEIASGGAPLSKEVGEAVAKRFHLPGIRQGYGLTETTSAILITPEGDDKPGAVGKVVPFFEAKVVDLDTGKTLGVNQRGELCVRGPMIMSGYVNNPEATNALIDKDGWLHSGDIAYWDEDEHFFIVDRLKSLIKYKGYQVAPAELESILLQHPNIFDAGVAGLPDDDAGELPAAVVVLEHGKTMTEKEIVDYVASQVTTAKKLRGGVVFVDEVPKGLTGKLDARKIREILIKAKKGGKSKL
# Assay: qHTS profiling assay for firefly luciferase inhibitor/activator using purifed enzyme and Km concentrations of substrates (counterscreen for miR-21 project); note: nearly all actives have a fitted effect of over 55% in size;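 for activity change, negative = inhibition: plate controls were vehicle for no effect and reference inhibitor for full effect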
# Settings: purified FLuc, luminescence inhibition; series mostly up to 57.5 µM; activity change, negative = inhibition: at the top concentration
# Method in brief: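 Purified P. pyralis luciferase, 10 nM final, with Km-level 10 uM D-luciferin and 10 uM ATP in 50 mM Tris acetate pH 7.5, 10 mM Mg acetate, 0.01% Tween-20, 0.05% BSA; 6-point qHTS titration about 60 µM downward; luminescence read.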
# Potency is the fitted concentration of half-maximal effect.
Compound,"activity change, negative = inhibition",Potency
COc1ccc(-n2c(C)cc(C(=O)COC(=O)c3cc(OC)c(OC)cc3NC(=O)c3cccs3)c2C)cc1,-2.76% (inactive),–
CCC(=O)c1ccc(OCC(=O)N(CC)CC2COc3ccccc3O2)cc1 (configuration not stated),11.9% (inactive),–
COc1cc(C(=O)OCC(=O)NC23CC4CC(CC(C4)C2)C3)cc(OC)c1OC,-0.412% (inactive),–
COc1ccc(S(=O)(=O)n2cnc3ccccc32)c(C)c1,4.47% (inactive),–
Cc1cc(/C=C2/SC(=O)N(CC(=O)OC(C)C)C2=O)c(C)n1C,–,15.1 µM (active)
COc1ccc(CNC(=O)CN2C(=O)NC3(CCCc4sccc43)C2=O)cc1 (configuration not stated),2.42% (inactive),–
COc1ccc(-n2nnnc2-c2nc3ccccc3s2)cc1,–,0.601 µM (active)
CCCCCOC(=O)NCCOC(=O)Nc1ccc(C(=O)OCC)cc1,-4.13% (inactive),–
CCc1nc2ccc(C(=O)N3CCN(c4cc(Cl)ccc4C)CC3)cc2nc1CC,-1.21% (inactive),–
Cc1nnc(NC(=O)CSc2nc3c([nH]c4ccccc43)c(=O)n2-c2cccc(Cl)c2)s1,-1.54% (inactive),–
Cc1cccc(C)c1NC(=O)Nc1ccccc1-n1ccnc1,0.683% (inactive),–
COc1ccc(N2CCN(C(=O)C3CCCN(C(=O)c4cc5sccc5n4C)C3)CC2)cc1 (configuration not stated),-10.7% (inactive),–
O=C(Nc1cccc(Cl)c1)C1CCCN(c2cnccn2)C1 (configuration not stated),1.81% (inactive),–
CN(C)S(=O)(=O)c1cccc(NC(=O)COc2ccc3ccccc3c2)c1,–,6.01 µM (active)
Cc1ccc(NC(=O)CNCc2ccccn2)cc1S(=O)(=O)N(C)C,0.098% (inactive),–
Cc1ccc(CNS(=O)(=O)CCNC(=O)c2ccccc2)cc1,-1.29% (inactive),–
Cc1ccc(-c2noc(CC(c3ccccc3)c3ccccc3)n2)cc1,10.8% (inactive),–
O=C(Cc1c(F)cccc1Cl)N1CCN(C(=O)c2ccco2)CC1,-2.68% (inactive),–
CCOc1ccccc1C1CC(c2cccc(NS(C)(=O)=O)c2)=NN1C(=O)c1ccccc1 (configuration not stated),-1.5% (inactive),–
Cc1ccc(Cn2ccc(NC(=O)C3C4CCC(C4)C3C(=O)O)n2)cc1 (configuration not stated),-2.09% (inactive),–
CN(C)CCCN(C(=O)c1ccc(S(=O)(=O)N2CCCCCC2)cc1)c1nc2cc3c(cc2s1)OCCO3,4.03% (inactive),–
CCOC(=O)C1=C(c2ccccc2)NC(=S)NC1c1ccc(Cl)cc1 (configuration not stated),1.44% (inactive),–
O=C(Nc1ccc(Cl)cn1)c1cnn2cccnc12,–,7.57 µM (active)
COC(=O)c1ccccc1NC(=O)c1cc(-c2ccccc2O)no1,-15.2% (inactive),–
CCOC(=O)c1c(C)oc2nc(C)nc(N(CC(C)C)CC(C)C)c12,-7.08% (inactive),–
CC1CN(C(=S)SCC(=O)c2ccccc2)CC(C)O1 (configuration not stated),–,inactive
COc1cc(CNC(=O)c2cc3n(n2)CCCN(Cc2cccc(F)c2)C3=O)cc(OC)c1OC,4.25% (inactive),–
